# Compound activity deposited in PubChem BioAssay by National Center for Advancing Translational Sciences (NCATS).
# An excerpt weighted towards active compounds, which were near 11% of everything screened.
# Luciferase inh = Firefly luciferase inhibition profiling of diverse chemical library using quantitative high-throughput screening; Luciferin 4-monooxygenase (Photinus pyralis), P08659; purified P. pyralis luciferase, luminescence, biochemical; Potency, µM (top dose mostly 115 µM), most hits filed as inhibitors; 76,000 compounds, 2.5% hits; note: nearly all actives have a fitted effect of over 65% in size
#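 Inhibitors were tested against purified firefly luciferase in a biochemical, low-substrate format (both substrates at 10uM) and luminescence measured with a CCD imager.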
# HEK cytotox = Cytotoxic Profiling in HEK 293 Cell Line of Diverse Libraries Using Quantitative High-Throughput Screening | HEK 293 viability, ATP luminescence (CellTiter-Glo), 48-72 h | Potency, µM (series often up to 115 µM), for the others: at the highest dose activity change, negative = cytotoxicity, usual class: inhibitors | 94,000 compounds, 6.6% hits; note: nearly all actives have a fitted effect of over 60% in size
#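 Cytotoxicity was scored by loss of ATP-coupled luminescence (CellTiter-Glo) in HEK 293 cells. Compound treatment ran 48 or 72 hr at 37 degree Celsius, 5% CO2, 95% humidity.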
# hNpr1 antagonist = Natriuretic polypeptide receptor (hNpr1) antagonism - Primary qHTS; Atrial natriuretic peptide receptor 1 (Homo sapiens), P16066; HEK293 hNpr1 GloSensor cGMP, ANP-stimulated luminescence; Potency, µM (doses to about 46.3 µM), for inactives: at the top dose activity change, negative = inhibition, most hits filed as inhibitors; 76,000 compounds, 1.6% hits; calls by dose curve; note: nearly all actives have a fitted effect of over 60% in size
#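 HEK293 cells stably expressing human Npr1 and cGMP GloSensor pGS-40F, loaded 2 h with 2% GloSensor reagent, given compound 30 min at room temperature. Luminescence read before and 20 min after 0.1 nM hNppA.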
# 3T3 cytotox = Cytotoxic Profiling in NIH 3T3 Cell Line of Diverse Libraries Using Quantitative High-Throughput Screening; NIH 3T3 viability, CellTiter-Glo ATP luminescence, 48-72 h; 94,000 compounds, 4.3% hits; Potency, µM (top dose mostly 96.7 µM), for the others: top-dose activity change, negative = cytotoxicity, usual class: inhibitors; note: nearly all actives have a fitted effect of over 55% in size
#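 Cells were seeded at 400 per well, treated with pin-transferred compound, and kept 48 or 72 hr at 37 °C before CellTiter-Glo addition and luminescence imaging of cellular ATP.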
# An asterisk follows results filed as active; i = inactive; ? = inconclusive; / = not tested or not shown; [ ] = another dose, or the depositor's remark. Unless noted, calls come from the whole dose curve; as a rule, active = well fitted curve in the direction sought with a large enough effect; inconclusive = small, poorly fitted or top-dose-only effect, or another doubt; inactive = no such curve, though single readings can be large; an effect the other way counts as inactive or inconclusive. % is set by controls: 0 for no effect and ±100 for the full control effect; potency is the fitted concentration of half-maximal effect.
SMILES,Luciferase inh,HEK cytotox,hNpr1 antagonist,3T3 cytotox
C[C@H](C(=O)N1Cc2ccccc2CC2(CCN(CC3CCNCC3)CC2)C1)c1ccccc1,/,?,/,14µM*
O=C1NCc2ccccc2CC12CCCCN2Cc1ccc(CO)o1 (centres undefined),/,-14%,/,-13%
CC1=C[C@@H](CNC(=O)c2ccccc2)[C@H](C(C)C)C[C@H]1Cc1nc2ccc(C)cc2[nH]1,i,50µM*,-27%[70.6 µM],?
O=C(C1CCN(Cc2ccccc2-c2ccccc2F)CC1)N1CCC(Cc2ccccc2)CC1,/,35µM*,/,35µM*
O=C(NCCc1ccccc1)C1CCCN(C2CCN(Cc3nccs3)CC2)C1 (centres undefined),i,-10%,3%,-19%
CN(C)c1ccc(C(=O)N2CCN3C(=O)c4cc(-c5ccc6c(c5)OCO6)ccc4NC(=O)[C@H]3C2)cc1,i,?,-13%,-20%
O=C(c1cccs1)N1CC(c2noc(C3CCCN3CC3CC3)n2)C1 (centres undefined),i,-23%,-3%,-13%
Cc1cc(=O)n(CC(=O)Nc2ccccc2F)c(N2CCc3ccccc3C2)n1,i,-29%,-8%,-22%
Cc1ccc2nc(C3CCN(Cc4cccc(-c5cccnc5)c4)CC3)[nH]c(=O)c2c1,i,?,-12%,-33%
O=C(Cn1cccc1-c1nc(-c2ccc(F)cc2)no1)Nc1cccc(Cl)c1,i,-7%,-2%,-3%
O=C(CCc1c[nH]c2ccccc12)N1CCC[C@H]1c1nc(-c2ccc(F)cc2)n[nH]1,/,40µM*,/,?
Cc1ccc(S(=O)(=O)N2CCC(Oc3ncccc3C(=O)N(C)C)C2)cc1Cl (centres undefined),i,-17%,-1%,?
O=C(O)C[C@@H]1CCN(C(=O)c2ccnc(Cl)c2)C[C@@H]1CCN1CCN(c2cccc(C(F)(F)F)c2)CC1,i,-10%,0%,-19%
Cn1cccc1C(=O)N1CCC(c2noc(COc3ccc(F)cc3)n2)CC1,i,?,?,?
CC1=C[C@@H](CNCc2ccc(Cl)cc2)[C@H](C(C)C)C[C@H]1Cc1nnc(-c2cncn2C)o1,i,79µM*,-12%,40µM*
O=S(=O)(c1ccc2c(c1)OCCO2)N1CCCC(c2nc(CCOCC3CC3)no2)C1 (centres undefined),i,?,-15%,-29%
CN(Cc1ccccc1)C(=O)[C@@]12CCCC[C@H]1N(C)C(=O)CC2,i,-20%,2%,-10%
COc1ccc(-c2cc(N3CCCN(C(=O)c4ccc(C)c(C)c4)CC3)n[nH]2)cc1,i,45µM*,0%,?
COc1ccc(C(=O)N2CCC[C@H]2c2nc(-c3ccccc3Cl)no2)cc1OC,i,?,-9%,-16%
COc1ccc(-c2cnc(Nc3cccnc3)c3c2CCO3)cn1,?,71µM*,-7%[70.6 µM],?
O=C1CCN(C(=O)[C@@H]2CCCN2C(=O)Nc2ccc3c(c2)OCCO3)CCCCCCN1,i,i,3%,-11%
CCOC(=O)[C@H]1[C@@H](O)C(=O)N(C(C)C)C12CCN(C(=O)Nc1ccc3c(c1)OCO3)CC2,/,-2%,/,?
COC(=O)[C@@H]1Cc2ncn(Cc3ccc(Cl)cc3)c2CN1C(=O)c1ccccc1,i,4%[172 µM],1%[70.6 µM],-27%[174 µM]
COc1cccc(-c2ccc(C(=O)N3CCC(N[S+](=O)([O-])c4ccc(C)cc4)CC3)cc2)c1,/,11µM*,/,?
COc1ccc(-c2cc(N3CCCC(NC(=O)c4ccoc4)C3)n[nH]2)cc1 (centres undefined),22µM*,?,-8%,-18%
SMILES,Luciferase inh,HEK cytotox,hNpr1 antagonist,3T3 cytotox
c1ccc(-c2ccccc2Nc2cnc3ccc(N4CCOCC4)nn23)cc1,i,89µM*,-27%[70.6 µM],?
Cc1ccccc1-c1nccc2c(=O)cc(N(C)C3CCOCC3)oc12,i,-26%[172 µM],-4%[70.6 µM],25µM*
COCc1cc(=O)n(CC(=O)Nc2ccc(Br)cc2F)c(N2CCOCC2)n1,i,10%,0%,-5%
Cc1cccc(CNC(=O)c2nnn3cc(C)[nH]c(=O)c23)c1,i,7%,4%,-20%
Cn1cc(CN[C@H]2C[C@H]3C(=O)NC[C@@H](CCC(=O)NCc4ccc(F)cc4)N3C2)c2ccccc21,i,-16%,9%,-6%
O=C(COc1ccc(Cl)cc1Cl)N1CCCCC1c1ccccn1 (centres undefined),?,45µM*,?,?
CCn1cc(S(=O)(=O)N2CCC3(CCC3N3CCOCC3)CC2)cn1 (centres undefined),/,3%,/,-5%
Cc1cccc(-c2noc([C@@H]3Cc4nc[nH]c4CN3C(=O)Nc3cccc(F)c3)n2)c1,63µM*,71µM*,?,35µM*
CCc1[nH]c2ccc(CNC(=O)C3CC(=O)Nc4ccccc43)cc2c1C (centres undefined),18µM*,?,0%,?
Cc1cc(=O)n(CC(=O)Nc2cccc(F)c2)c(N2CCc3ccccc3C2)n1,i,?,2%,?
CC1(C(=O)NC2CC2)CCc2cnc(Nc3ccccc3)nc21 (centres undefined),i,40µM*,?,28µM*
CNC(=O)c1cc(C)nc2onc(C3CCCN3C(=O)c3cccnc3)c12 (centres undefined),/,i,/,1%
COc1ccc(-c2cccc(C(=O)N3CCN(C(=O)c4ccccn4)CC3)c2)nn1,/,-6%,/,i
Cc1ccc(NC(=O)c2cc(NC(=O)C3CC3)cc3nc(C)ccc23)cc1,i,?,4%,?
CC(C)n1ccnc1CN1CCc2onc(-c3ccc(Cl)cc3)c2C1,i,?,-23%,?
Clc1cc(NCc2ccccc2Cl)n2nccc2n1,i,?,?,20µM*
Cc1nnc2ccc(N3CCN(C(=O)c4ccc(F)cc4)CC3)nn12,/,-28%[172 µM],/,?
O=C(CCc1cc(Cl)no1)N1CCc2nc3cc(-c4ccccc4)[nH]n3c(=O)c2C1,?,?,-9%,-18%
CCOCC1(C)COc2ccc(C(=O)Nc3ccc(F)c(Cl)c3)cc2N1 (centres undefined),?,40µM*,?,32µM*
O=C(NC1CCN(Cc2ccc(-c3ccsc3)cc2)C1)C1CCCC1 (centres undefined),/,i,/,-5%[138 µM]
CC1(NC(=O)C2CC2)CN(Cc2nc(-c3cccc(N4CCOCC4)c3)cs2)C1,40µM*,?,-2%[70.6 µM],-20%[138 µM]
CN1Cc2ccc(Nc3ccccc3)nc2C(C)(C(=O)NCc2cccs2)C1 (centres undefined),i,71µM*,-20%[70.6 µM],?
NC1CCCCN(C(=O)CCc2n[nH]c3c2CCCC3)C1 (centres undefined),i,i,-2%,2%
O=C(NCC1Cn2cccc2C(=O)N1Cc1cccnc1)c1n[nH]c(=O)c2ccccc12 (centres undefined),i,-3%,-2%,40µM*
O=C(NCCn1cccc1-c1nc(-c2ccc3c(c2)OCO3)no1)C1(c2ccccc2)CC1,20µM*,45µM*,-14%,?
N#Cc1ccccc1S(=O)(=O)N[C@H]1CO[C@H]2[C@@H]1OC[C@H]2OC(=O)Nc1ccc(Oc2ccccc2)cc1,40µM*,?,11µM*,?
